Test results reported in article PMC5540273 (PLoS ONE, 2017).

Experiments:
Details in all cases: concentration: 1 μM, replicates: in singlicate; n = 1
[1] = test system: T1, DCAMKL2
T1 construct: gene DCLK2

[2] = test system: T2, DCAMKL3
T2 construct: gene DCLK3

[3] = test system: DDR1
[4] = test system: DDR2
[5] = test system: T3, DLK
T3 construct: gene MAP3K12

[6] = test system: T4, DMPK2
T4 construct: gene CDC42BPG

[7] = test system: DMPK
[8] = test system: T5, DRAK1
T5 construct: gene STK17A

[9] = test system: T6, DRAK2
T6 construct: gene STK17B

[10] = test system: DYRK1A
[11] = test system: DYRK1B
[12] = test system: DYRK2
[13] = test system: EGFR
[14] = test system: EIF2AK1
[15] = test system: EPHA1
[16] = test system: EPHA2
[17] = test system: EPHA3
[18] = test system: EPHA4
[19] = test system: EPHA5
[20] = test system: EPHA6
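Also: KINOMEscan kinase panel screen.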

SMILES	%Inh [1] [%]	%Inh [2] [%]	%Inh [3] [%]	%Inh [4] [%]	%Inh [5] [%]	%Inh [6] [%]	%Inh [7] [%]	%Inh [8] [%]	%Inh [9] [%]	%Inh [10] [%]	%Inh [11] [%]	%Inh [12] [%]	%Inh [13] [%]	%Inh [14] [%]	%Inh [15] [%]	%Inh [16] [%]	%Inh [17] [%]	%Inh [18] [%]	%Inh [19] [%]	%Inh [20] [%]
CC(C)c1nc(-c2ccc(F)c(NS(=O)(=O)c3c(F)cccc3F)c2)c(-c2ccnc(Nc3ccc(N4CCOCC4)nc3)n2)s1 [GSK1804250]	0	30	82	56	68	26	6	15	0	7	0	2	82	67	96.2	17	31	30	1	50
O=C(Nc1n[nH]c2cc(-c3cccs3)ccc12)C1CC1 [SB-731284]	3	0	10	23	26	0	0	14	12	15	0	34	4	7	0	0	13	0	0	0
Cc1ccc(-c2ccc3occ(-c4ccc(S(C)=O)cc4)c3c2)nn1 (stereo not shown)	0	21	0	16	0	0	8	10	22	0	33	0	0	0	0	4	6	11	0	21
N#Cc1cnc2cc(-c3cnc(CNCCN4CCOCC4)s3)ccc2c1Nc1ccc(Oc2ccccc2)cc1 [GW664114]	0	0	21	11	91.2	0	0	2	0	38	5	14	98.1	0	8	0	10	11	0	19
COc1cc(Nc2nccc(N3CCC(NS(=O)(=O)c4ccc(NC(C)=O)cc4)CC3)n2)cc(OC)c1OC [GSK1379825]	1	0	0	14	76	83	0	0	0	25	8	10	11	7	54	46	0	28	0	37
Cc1cc(-c2c(-c3ccc(F)cc3)ncn2CCCN2CCOCC2)nc(N)n1 [SB-222517]	2	0	0	21	0	0	16	13	15	0	20	34	0	0	0	0	0	20	9	30
COc1ccc(C2=C(Nc3cccc(O)c3)C(=O)NC2=O)cc1 [SB-390766]	0	1	1	17	19	0	0	3	0	70	100	30	32	5	11	0	0	0	0	0
CN(c1ccc(F)c(NC(=O)c2cccc(OC(C)(C)C#N)c2Cl)c1)c1ccc2nc(NC(=O)C3CC3)sc2n1	0	0	100	97	2	14	0	0	0	0	46	0	64	7	58	67	31	20	0	27
